# Assay results published in ChEMBL document CHEMBL1157539, “Thousands of chemical starting points for antimalarial lead identification” (Nature, 2010).
# System: HepG2
# Assay: GSK_TCMDC: Percent inhibition of human HepG2 cell line. Test compounds present at 10uM.
# Type: functional
row,SMILES,Inhibition
1,CCCCCC(C)NC[C@@H](O)[C@H](Cc1ccccc1)NC(=O)c1cc(NCC)cc(N2CCCCS2(=O)=O)c1.Cl (stereo partly specified),3%
2,CN1C(C)(C)CC(NC(=O)c2ccc(-c3nc4cc(Cl)c(Cl)cc4[nH]3)cc2)CC1(C)C,8%
3,COc1ccc2nccc([C@@H](O)CN3CCC(NCc4cc5ccccc5s4)CC3)c2c1.O=C(O)C(=O)O,8%
4,CCn1c(SCc2ccccc2)nc2c1c(=O)[nH]c(=O)n2C,1%
5,Cc1ccc(S(=O)(=O)Nc2ccc(Nc3nccc(Nc4cccc5[nH]ncc45)n3)cc2)cc1,57%
6,CCCNC(=O)Nc1cc2cc(-c3cccc(CN4CCCCC4)c3)ccc2n2c(C)nnc12,60%
7,Cc1ccc(NC(=O)c2cccc(CN3CCCN(Cc4cccc(O)c4)CC3)c2)cc1.O=C(O)C(F)(F)F,22%
8,CC(C)(C)c1cc(NC(=O)c2ccc(Cl)c([N+](=O)[O-])c2)cc(C(C)(C)C)c1,0%
9,CC(C)c1cc(Oc2c(I)cc(CCNCc3ccccc3)cc2I)ccc1O.Cl,42%
10,CC(C)CNCc1cccc(-c2cccc(CN(CCCN3CCN(C)CC3)C(=O)CCC3CCCC3)c2)c1.O=C(O)C(F)(F)F,45%
11,OCC(c1ccccc1)n1c(COc2ccc(Cl)cc2)nc2c(OCCCN3CCCCC3)cccc21 (stereo unspecified),6%
12,COc1ccc(CNC2CCN(c3ccc(NC(=O)c4cccc(Cl)c4)cc3)CC2)cc1OC,26%
13,Nc1ncc(-c2ccc(F)cc2)c2ccc(-c3cccc(F)c3)cc12,34%
14,COc1ccc2nccc(N3CCC(O)(CCNCc4ccc5c(n4)NC(=O)CS5)CC3)c2n1.Cl,10%
15,CS(=O)(=O)Nc1ccc2[nH]cc(C3CCN(CCCCCNC(=O)/C=C/c4ccc(Cl)c(Cl)c4)CC3)c2c1,1%
16,c1cc(-c2nc3ccccc3[nH]2)nc(-c2nc3ccccc3[nH]2)c1,7%
17,COc1ccc(O)c(C(=O)c2cc(C(=O)NC3CCCCC3)c(=O)n(C3CCCCC3)c2)c1,8%
18,O=S(=O)(Nc1cccc(CCN2CCC(N3CCCCC3)CC2)c1)c1ccc(Oc2ccccc2)nc1,8%

row,SMILES,Inhibition
1,O=C(O)CCSSc1cccc[n+]1[O-],100%
2,CSc1ccc(CN2CCC(NC(=O)c3ccc(-c4cccc(Cl)c4)s3)CC2)cc1.O=C(O)C(F)(F)F,75%
3,O=C(CN1CCN(C(=O)c2ccco2)CC1)Nc1ccc(Br)cc1Cl,10%
4,CCc1cn2c3c(cc(C(=O)N[C@@H](Cc4ccccc4)[C@H](O)CNCc4ccc(C)cc4)cc13)N(C)S(=O)(=O)CC2.O=CO,0%
5,O=C(/C=C/c1ccc(Cl)c(Cl)c1)NCCCCCN1CCC(NC(=O)Nc2ccc(Oc3ccccc3)cc2)C1 (stereo unspecified),35%
6,CCN(CC)CCCN(CCCN(CC)CC)c1cc(C)nc(Nc2ccc3cc(Br)ccc3c2)n1.Cl,12%
7,Cl.Oc1c(Cl)cc(-c2ccccc2)cc1CNC1CCCCC1,5%
8,Cc1ccnc2nc(C(=O)Nc3cc(C(F)(F)F)ccc3N3CCCCC3)nn12,7%
9,Cc1cn(CC(=O)Nc2cccc(-c3cccc(-c4nc5cc(C(F)(F)F)ccc5[nH]4)c3)c2)c(=O)[nH]c1=O,15%
10,COc1ccc(CN2CCC(N3CCc4cc(NC(=O)c5cc(C)on5)ccc43)C2)cc1Cl (stereo unspecified),15%
11,O=C(NC1CCCCC1)C1CCCN(C(=O)c2ccc(O)c(-c3ccc(Cl)c(Cl)c3)c2)C1 (stereo unspecified),22%
12,N#Cc1ccc(N/C(=N\c2cccc(Cl)c2Cl)NC2Cc3ccccc3C2)c(O)c1,15%
13,CCN(CC)CCOc1ccc(C(O)(C#CC(O)(c2ccc(Br)cc2)c2ccc(OCCN(CC)CC)cc2)c2ccc(Br)cc2)cc1 (stereo unspecified),99%
14,CS(=O)(=O)n1c(CN2CCN(c3ncc(C(F)(F)F)cc3Cl)CC2)nc2ccccc21,0%
15,CCCCC(CC)C(=O)C(NC(=O)[C@H](CSC(c1ccccc1)(c1ccccc1)c1ccccc1)NC(=O)OC(C)(C)C)C(=O)OC (stereo partly specified),8%
16,COc1ccc(CN2CCCN(Cc3cccc(NC(=O)c4ccc5ccccc5c4)c3)CC2)cc1.O=C(O)C(F)(F)F,27%
17,COc1cc2c(cc1S(=O)(=O)c1ccc(NC(=O)c3cc4ccccc4s3)cc1)CCN(C)CC2,21%
18,N=C1NC(=N)N(OCCCCCCON2C(=N)NC(=N)NC2C=Cc2ccccc2)C(C=Cc2ccccc2)N1 (stereo unspecified),17%
